Results published in PubChem BioAssay (EPA / NIEHS).
Where “and” joins values, the source holds several entries; their conditions need not be identical. Equal entries are not always repeated. Records with an inconclusive call do not appear. Some compounds were tested as several samples or in several runs, with calls that do not always agree. Calls of active or inactive are those of the source. The calls were made as follows: active = hit-call score of the fitted dose curve at least 0.9, where 1 is the maximum; inconclusive = response in the unintended direction; inactive = score below 0.9.

What follows are compounds tested against Retinoic acid receptor RXR-alpha (Homo sapiens) (UniProt P19793) (assay: OT_NURR1_NURR1RXRa_0480: Odyssey Thera (OT) 8-hour HEK293T Protein Complementation Assay for Nurr1/retinoid X receptor (RXR) (AID 2283385)).
Sequence of Retinoic acid receptor RXR-alpha (Homo sapiens) (P19793 whole entry, looked up, the tested form may be a part): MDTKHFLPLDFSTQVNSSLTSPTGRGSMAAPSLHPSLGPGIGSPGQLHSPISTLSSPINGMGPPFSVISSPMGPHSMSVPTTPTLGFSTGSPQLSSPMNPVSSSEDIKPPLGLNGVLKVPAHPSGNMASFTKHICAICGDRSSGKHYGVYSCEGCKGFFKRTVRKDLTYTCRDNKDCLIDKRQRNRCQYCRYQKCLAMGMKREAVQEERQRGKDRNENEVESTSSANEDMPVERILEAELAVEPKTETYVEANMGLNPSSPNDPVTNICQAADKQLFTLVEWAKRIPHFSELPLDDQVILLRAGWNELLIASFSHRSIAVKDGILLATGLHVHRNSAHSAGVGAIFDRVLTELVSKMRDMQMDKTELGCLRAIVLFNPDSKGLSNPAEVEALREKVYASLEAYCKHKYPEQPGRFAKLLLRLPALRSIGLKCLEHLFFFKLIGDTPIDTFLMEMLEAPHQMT
Protocol: OT_NURR1_NURR1RXRa_0480 is a cell-based assay that uses HEK293T, a human kidney cell line, with measurements taken at 8 hours after chemical dosing in a 384-well plate.OT_NURR1_NURR1RXRa_0480 is one of one assay component(s) measured or calculated from the OT_NURR1_NURR1RXRa_0480 assay. It is designed to make measurements of protein fragment complementation, a form of binding reporter, as detected with fluorescence intensity signals by Protein-fragment Complementation technology.Data from the assay component OT_NURR1_NURR1RXRa_0480 was analyzed into 1 assay endpoint. This assay endpoint, OT_NURR1_NURR1RXRa_0480, was analyzed in the positive analysis fitting direction relative to DMSO as the negative control and baseline of activity. Using a type of binding reporter, measures of receptor for gain-of-signal activity can be used to understand the binding at the pathway-level as they relate to the gene RXRA. Furthermore, this assay endpoint can be referred to as a primary readout, because the performed assay has only produced 1 assay endpoint. To generalize the intended target to other relatable targets, this assay endpoint is annotated to the nuclear receptor intended target family, where the subfamily is non-steroidal.
Protein-fragment complementation assay, or PCA, is a method for the identification and quantification of protein-protein interactions. In the PCA, the proteins of interest ("bait" and "prey") are each covalently linked to fragments of a third protein (e.g. DHFR, which acts as a "reporter"). Interaction between the bait and the prey proteins brings the fragments of the reporter protein in close proximity to allow them to form a functional reporter protein whose activity can be measured.

Row | SMILES | AC50 | outcome
1 | C[C@]12C=CC3=C4CCC(=O)C=C4CC[C@H]3[C@@H]1CC[C@@H]2O | 14.3 µM (active) | inactive
2 | Nc1ccc(Cc2ccc(N)cc2)cc1 | – | inactive
3 | Clc1ccc(C(c2ccc(Cl)cc2)C(Cl)Cl)cc1 | 92.4 µM (active) | –
4 | O=[N+]([O-])c1ccc(Oc2ccc(Cl)cc2Cl)cc1 | 75.3 µM (active) | inactive
5 | Cc1cccc(N)c1N | 33.9 µM (active) | inactive
6 | c1ccc(C2CO2)cc1 (stereo not given) | – | inactive
7 | ClCCOCCCl | – | inactive
8 | O=C(Nc1ccccc1)c1ccccc1I | – | inactive
9 | Cc1cc(N=Nc2ccccc2C)ccc1N | – | inactive
10 | CCCCCOC(=O)c1ccccc1C(=O)OCCCCC | – | inactive
11 | CCCCC(CC)COC(=O)c1ccc(C(=O)OCC(CC)CCCC)c(C(=O)OCC(CC)CCCC)c1 (stereo not given) | – | inactive
12 | c1ccc2c(c1)-c1cccc3cccc-2c13 | – | inactive
13 | Cc1ccc(N)cc1 | – | inactive
14 | O=C(O)C1C2CCC(O2)C1C(=O)O (stereo not given) | 74.3 µM (active) | inactive
15 | CO[C@@H]1[C@H](OC(=O)NC(=O)CCl)CC[C@]2(CO2)[C@H]1[C@@]1(C)O[C@@H]1CC=C(C)C | – | inactive
16 | ClC1=C(Cl)C2(Cl)C3C(Cl)C=CC3C1(Cl)C2(Cl)Cl (stereo not given) | – | inactive
17 | C[N+](C)(C)CC1CO1 (stereo not given) | – | inactive
18 | CCN(CC)CCO | – | inactive

Row | SMILES | AC50 | outcome
19 | OCCCl | – | inactive
20 | OCCOCCO | – | inactive
21 | CN(C)c1ccc(C(=O)c2ccc(N(C)C)cc2)cc1 | 60.1 µM (active) | inactive
22 | CCNS(=O)(=O)C(F)(F)C(F)(F)C(F)(F)C(F)(F)C(F)(F)C(F)(F)C(F)(F)C(F)(F)F | – | inactive
23 | CCN(CC)N=O | – | inactive
24 | Clc1ccc(C(c2ccc(Cl)cc2)C(Cl)(Cl)Cl)cc1 | 70.1 µM (active) | –
25 | CCC[CH2][Sn]([Cl])([CH2]CCC)[CH2]CCC | – | inactive
26 | CC(C)(OOC(C)(C)c1ccccc1)c1ccccc1 | 77.4 µM (active) and 93.2 µM (active) | –
27 | CN(C)C(=O)Nc1ccc(Cl)cc1 | – | inactive
28 | CCOc1cccc(C2(N3CCN(c4ccccc4)CC3)CCC(C)CC2)c1 (stereo not given) | – | inactive
29 | c1ccc(NNc2ccccc2)cc1 | – | inactive
30 | CCCSC(=O)N(CCC)CCC | – | inactive
31 | Nc1ccc(Oc2ccc(N)cc2)cc1 | – | inactive
32 | CC(C)(O)c1cnn2c(-c3ccc(F)c(-c4c(F)cccc4C#N)c3)cnc2n1 | 84.7 µM (active) and 91.1 µM (active) | –
33 | COC(=O)Nc1nc2ccccc2[nH]1 | – | inactive
34 | CC(C)(C)OOC(C)(C)CCC(C)(C)OOC(C)(C)C | – | inactive
35 | CCCCCCCCCCCCCN1CC(C)OC(C)C1 (stereo not given) | 72.5 µM (active) | –
